Data on eight compounds can be found in PubChem BioAssay (NCI).

Some test systems named below: HT29 colon; SNB-75 CNS; SNB-19 CNS; U251 CNS; SK-MEL-5 melanoma; UACC-62 melanoma; LOX IMVI melanoma; SK-MEL-28 melanoma; SK-MEL-2 melanoma; EKVX NSCLC; SN12C renal; UO-31 renal; TK-10 renal; ACHN renal; CAKI-1 renal; A498 renal; MOLT-4 leukemia; SR leukemia; CCRF-CEM leukemia.
Common to all, as to experiment: NCI-60 one-dose screen, 48 h (100 = growth as untreated, 0 = no growth, -100 = all killed)
What all share (conditions): 10 µM unless noted

Compounds without any hit were thinned out: in the full panel of roughly 83,000, 20% have a hit.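 Step 1: grow cells in 96-well plates. Step 2: add test compound at a single concentration. Step 3: incubate 48 h. Step 4: record percent growth.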 A number with no mark means an inactive call. Active and inactive are the calls of the source. How the source made its calls: active means growth percent below 10; inactive means the rest.

`COc1ccc2c(c1)C(=O)/C(=C/c1cccc(OCC(=O)c3ccccc3)c1)CC2`: the growth is 80.9% in the test with HT29 colon; 112% with SNB-75 CNS; 100% in the test on SNB-19 CNS; 76.9% in the test on U251 CNS; 39.3% with SK-MEL-5 melanoma; 70.2% in the test on UACC-62 melanoma. Also, the growth in the test with LOX IMVI melanoma is 70.3%; with SK-MEL-28 melanoma it was 106%; in the test on SK-MEL-2 melanoma, 67.3%; in the test on EKVX NSCLC it was 75.8%; with SN12C renal, 114%; in the test with UO-31 renal, 9.87% (active). In addition, the growth in the test on TK-10 renal is 107%; with ACHN renal it was 94.4%; in the test on CAKI-1 renal, 80.4%; with A498 renal, 89.2%; in the test on MOLT-4 leukemia, 52.7%; with SR leukemia it was 11.1%.

In the case of `O=C(Nc1ccc(C2=NCCCN2)cc1)Nc1ccc(C2=NCCCN2)cc1`, the growth with HT29 colon was 92.4%; with SNB-75 CNS it was 94.5%; in the test on SNB-19 CNS it was 96.7%; in the test with U251 CNS, 93.7%; in the test on SK-MEL-5 melanoma it was 69.7%; in the test on UACC-62 melanoma, 87.7%. Further, the growth is 89.9% with LOX IMVI melanoma; 86.9% in the test on SK-MEL-28 melanoma; 49% in the test on SK-MEL-2 melanoma; 64.1% in the test on EKVX NSCLC; 94.8% in the test on SN12C renal; 90.1% in the test with UO-31 renal. Besides, the growth in the test on TK-10 renal was 109%; with ACHN renal it was 87.7%; in the test on CAKI-1 renal it was 79.3%; in the test on A498 renal it was 77.4%; with CCRF-CEM leukemia it was 73%; in the test on MOLT-4 leukemia, 71.6%. Also, the growth in the test on SR leukemia is 69.8%.

Consider `O=C(Nc1ccc(Nc2ccncc2)cc1)c1ccc(Nc2ccnc3ccc([N+](=O)[O-])cc23)cc1[N+](=O)[O-]`, for which the growth with HT29 colon is 103%; with SNB-75 CNS, 85.8%; with SNB-19 CNS, 29.6%; in the test on U251 CNS, -46.1% (active); in the test with SK-MEL-5 melanoma it was 103%; in the test with UACC-62 melanoma, 91.1%. Moreover, the growth is 21.1% in the test with LOX IMVI melanoma; 54.6% with SK-MEL-28 melanoma; 82.2% in the test with SK-MEL-2 melanoma; 50% in the test on EKVX NSCLC; 68% in the test with SN12C renal; 52.8% with UO-31 renal. Besides, the growth in the test on TK-10 renal is 102%; in the test on ACHN renal it was 65.9%; with CAKI-1 renal, 89.3%; in the test with A498 renal, 120%; in the test with MOLT-4 leukemia, 109%.

Regarding `COc1cc(/C=C/C(=O)c2ccc(F)cc2)ccc1OCCCCCOc1cc2c(cc1OC)C(=O)N1CCCC1C=N2` (stereo not drawn), the growth in the test with HT29 colon was -18.8% (active); in the test with SNB-75 CNS, -57.5% (active); with SNB-19 CNS it was 2.88% (active); in the test on U251 CNS, -77.5% (active); with SK-MEL-5 melanoma it was -78.1% (active); in the test with UACC-62 melanoma, -92.4% (active). In addition, the growth in the test with LOX IMVI melanoma is -94% (active); with SK-MEL-28 melanoma, -48% (active); in the test on SK-MEL-2 melanoma, -18% (active); with EKVX NSCLC, -20.9% (active); in the test on SN12C renal it was -2.73% (active); in the test with TK-10 renal, -9.06% (active). For the same compound, the growth is -9.07% (active) in the test on ACHN renal; -1.54% (active) with CAKI-1 renal; -65.5% (active) with A498 renal; -28.9% (active) in the test on MOLT-4 leukemia; -32.6% (active) in the test on SR leukemia.

For the compound `NC(=O)N/N=C/c1ccc(Br)o1`, the growth in the test on HT29 colon was 102%; in the test with SNB-75 CNS, 105%; in the test on SNB-19 CNS, 111%; in the test on U251 CNS, 106%; in the test with SK-MEL-5 melanoma, 101%; in the test on UACC-62 melanoma it was 104%. The growth with LOX IMVI melanoma was 94.2%; with SK-MEL-28 melanoma, 105%; with SK-MEL-2 melanoma it was 99.6%; in the test on EKVX NSCLC, 101%; in the test on UO-31 renal, 86.1%; in the test with TK-10 renal it was 101%. For the same compound, the growth is 106% in the test with ACHN renal; 98.4% in the test with CAKI-1 renal; 97.5% with A498 renal; 108% with CCRF-CEM leukemia; 97.9% in the test on MOLT-4 leukemia; 97.6% in the test on SR leukemia.

Take `COc1ccc(Nc2ccnc(NCCCNc3ccnc4cc(Cl)ccc34)n2)cc1`: the growth in the test on HT29 colon is -56.6% (active); in the test with SNB-75 CNS it was -75.5% (active); in the test with SNB-19 CNS, 7.11% (active); in the test on U251 CNS, -84.3% (active); with SK-MEL-5 melanoma it was -98% (active); in the test on UACC-62 melanoma, -91.2% (active). For the same compound, the growth was -80.4% (active) in the test with LOX IMVI melanoma; -93.6% (active) in the test on SK-MEL-28 melanoma; -86.4% (active) in the test with SK-MEL-2 melanoma; -21.5% (active) in the test with SN12C renal; -71.8% (active) in the test with UO-31 renal; -72.3% (active) in the test with TK-10 renal. Further, the growth in the test with ACHN renal is -96.8% (active); with CAKI-1 renal, -40.3% (active); in the test with A498 renal, -7.79% (active); with CCRF-CEM leukemia, -19.3% (active); in the test on MOLT-4 leukemia it was -21.1% (active).

In the case of `CSC1=Nc2c(c(C)c(-c3ccccc3)n2CCCN2CCCCC2)C2=NC(=O)C[C@H](C)N12`, the growth in the test on HT29 colon was 21.4%; in the test on SNB-75 CNS, 50.3%; in the test with SNB-19 CNS, 20.2%; with U251 CNS, 11.8%; in the test on SK-MEL-5 melanoma it was 9.86% (active); in the test with UACC-62 melanoma, 53.7%. For the same compound, the growth was 42.3% in the test with LOX IMVI melanoma; 43.2% in the test on SK-MEL-28 melanoma; 62.8% in the test with SK-MEL-2 melanoma; 41.9% in the test on EKVX NSCLC; 45.5% with SN12C renal; 56.6% in the test on UO-31 renal. Besides, the growth in the test with TK-10 renal is 48.7%; in the test on ACHN renal it was 66.8%; with CAKI-1 renal it was 66.9%; in the test with A498 renal it was 80.8%; in the test with MOLT-4 leukemia it was 67.6%; with SR leukemia it was 2.43% (active).

Take `COc1ccccc1[C@H]1c2[nH]c3ccccc3c2C[C@H]2C(=O)N(CCCCCCC(=O)NO)CC(=O)N12`: the growth with HT29 colon is 23.4%; in the test on SNB-75 CNS it was -6.11% (active); in the test with SNB-19 CNS, 67.3%; in the test with U251 CNS, 46.6%; in the test with SK-MEL-5 melanoma it was 26.6%; in the test on UACC-62 melanoma it was 23.7%. Besides, the growth in the test on LOX IMVI melanoma is 32.7%; with SK-MEL-28 melanoma, 18.6%; with SK-MEL-2 melanoma, 59.5%; in the test with EKVX NSCLC, 74.7%; in the test on SN12C renal it was 56.9%; in the test with UO-31 renal it was 44.7%. Further, the growth is 48.2% in the test on TK-10 renal; 35.1% in the test on ACHN renal; 55.5% in the test on CAKI-1 renal; 31.9% with A498 renal; 5.22% (active) in the test on CCRF-CEM leukemia; 11% in the test on MOLT-4 leukemia. For the same compound, the growth in the test with SR leukemia is 19.3%.
